# Experimental data reported in PubChem BioAssay (EPA / NIEHS).
# Active and inactive are the calls of the source. Rule for the calls: active = hit-call score of the fitted dose curve at least 0.9, where 1 is the maximum; inactive = score below 0.9.
# Experiment: APR_HepG2_MitoMembPot_72hr: Apredica 72-hour HepG2 Assay for Mitochondrial Membrane Potential (AID 2282917)
# Settings: imaging, actives raise or lower the signal
# Procedure: APR_HepG2_72hr is a cell-based, multiplexed-readout assay that uses HepG2, a human liver cell line, with measurements taken at 72 hours after chemical dosing in a 384-well plate.APR_HepG2_MitoMembPot_72hr is one of 10 assay component(s) measured or calculated from the APR_HepG2_72hr assay. It is designed to make measurements of dye binding, a form of membrane potential reporter, as detected with fluorescence intensity signals by HCS Fluorescent Imaging technology.Data from the assay component APR_HepG2_MitoMembPot_72hr was analyzed into 1 assay endpoint. This assay endpoint, APR_HepG2_MitoMembPot_72hr, was analyzed with bidirectional fitting relative to DMSO as the negative control and baseline of activity. Using a type of membrane potential reporter, gain or loss-of-signal activity can be used to understand changes in the signaling. Furthermore, this assay endpoint can be referred to as a primary readout, because this assay has produced multiple assay endpoints where this one serves a signaling function. To generalize the intended target to other relatable targets, this assay endpoint is annotated to the cell morphology intended target family, where the subfamily is organelle conformation.
# Cells were treated with dimethyl sulfoxide (DMSO) as a solvent control at a final concentration of 0.5% v/v or with compounds in DMSO with a resulting final DMSO concentration of 0.5% v/v. Compound treatment was done at concentrations of 0.39, 0.78, 1.56, 3.12, 6.24, 12.5, 25, 50, 100, and 200 uM in duplicate on each plate. Cells were treated with compounds for 1, 24, or 72 hr. Carbonyl […] m-chloro-phenylhydrazone (CCCP) and taxol were used as positive controls for mitochondrial function and cytoskeletal stability, respectively; DMSO served as the negative control for this experiment. Cells were fixed by the direct addition of 50 uL formaldehyde in Hank's Balanced Salt Solution (HBSS) to a final concentration of 3.7%. After incubation in the fixation medium for 30 min at room temperature (293-298 K), cells were rinsed twice with HBSS and treated with cell permeabilization buffer (16 uL of 0.5% Triton X-100) for 10 min at room temperature (293-298 K) before labeling. For mitochondrial membrane potential and mitochondrial measurements, pre-fixed cells were incubated with 50 uL of MitoTracker Red CMXRos (Invitrogen) at a concentration of 250 nM for 30 min before fixation. In the remaining cases, post-fixed cells were labeled by incubation with a multiplexed mixture of primary antibodies in HBSS for 60 min at room temperature (293-298 K) to detect immunoreactivity of c-Jun (1:500), phospho-histone H3 (1:100), phospho-histone H2A.x (1:200), p53 (1:400), alpha-tubulin (1:200) and Hoechst 33342 (2 ug/mL). Cells were labeled for multiplexed imaging on two separate plates: a) Hoechst 33342, MitoTracker Red, phospho-histone H3, and alpha-tubulin, and b) Hoechst 33342, phospho-histone H2A.x, and c-Jun. A final rinse with HBSS (50 uL) was performed before analysis. The primary and secondary antibodies for the proteins were phospho-histone H3 (rabbit anti-phospho-histone H3 and FITC-donkey anti-rabbit IgG), phospho-histone H2A.x (mouse anti-phospho-histone H2A.x and FITC-donkey anti-mouse IgG), c-Jun (rabbit anti-phospho-c-Jun and Cy3-donkey anti-rabbit IgG), p53 (sheep anti-p53 and Cy5-donkey anti-sheep IgG), alpha-tubulin (mouse anti-alpha-tubulin and Cy5-donkey anti-mouse IgG). These antibodies are available as the CellCiphr HepG2 assay kit (Millipore).Digital images of each well were captured using a Cellomics ArrayScan VTI (Thermo Scientific Cellomics) (0.8 NA objective, 0.63x optical coupler, and XF-93 filter set) at 20x magnification. The images were acquired using the autofocus feature of the ArrayScan instrument, which entails the following steps. First, the camera focuses on channel 1 (Hoechst 33342), where nuclei are identified. Second, a Z offset of 1 um is used for capturing mitochondria (MitoTracker Red). […]
SMILES,outcome,AC50
Clc1cccc(C(Cl)(Cl)Cl)n1,inactive,–
CCOc1nc(F)cc2nc(S(=O)(=O)Nc3c(Cl)cccc3Cl)nn12,inactive,–
CCOC(=O)C(C)OC(=O)c1cc(Oc2ccc(C(F)(F)F)cc2Cl)ccc1[N+](=O)[O-] (stereo not given),–,19.8 µM (active)
COc1cc(Cl)c(OC)cc1Cl,inactive,–
CC1(C)CON(Cc2ccccc2Cl)C1=O,inactive,–
CCOc1nc(C(Cl)(Cl)Cl)ns1,inactive,–
COc1ccc(-c2ccccc2)cc1NNC(=O)OC(C)C,inactive,–
CCC(C)n1c(=O)[nH]c(C)c(Br)c1=O (stereo not given),inactive,–
Cc1c(COC(=O)[C@@H]2[C@H](/C=C(\Cl)C(F)(F)F)C2(C)C)cccc1-c1ccccc1,inactive,–
N#Cc1c(Cl)cccc1Cl,inactive,–
Nc1cnn(-c2ccccc2)c(=O)c1Cl,inactive,–
Cn1c(-c2ccccc2)cc(-c2ccccc2)[n+]1C,inactive,–
C=CCOC(=O)C(C)(C)OC(=O)c1cc(-n2c(=O)cc(C(F)(F)F)n(C)c2=O)ccc1Cl,–,65.2 µM (active)
CCOc1cc(C(C)(C)C)ccc1C1COC(c2c(F)cccc2F)=N1 (stereo not given),inactive,–
COC(=O)NC(=S)Nc1ccccc1NC(=S)NC(=O)OC,inactive,–
CC(C)C1(C)N=C(c2ncccc2C(=O)O)NC1=O (stereo not given),inactive,–
Nc1c(Cl)c(F)nc(OCC(=O)O)c1Cl,inactive,–
CN/C(=N\[N+](=O)[O-])NCc1cnc(Cl)s1,inactive,–
CCOP(=S)(OCC)Oc1nc(Cl)n(C(C)C)n1,inactive,–
CCN(CC)c1nc(C)cc(OP(=S)(OC)OC)n1,inactive,–

SMILES,outcome,AC50
COC(=O)c1c(C(F)F)nc(C(F)(F)F)c(C2=NCCS2)c1CC(C)C,inactive,–
CCOP(=O)(OCC)Oc1nc(Cl)c(Cl)cc1Cl,inactive,–
CNC(=O)Oc1cccc2ccccc12,–,76.9 µM (active)
COP(=O)(OC)O/C(C)=C/C(=O)N(C)C,inactive,–
N#CN=C1SCCN1Cc1ccc(Cl)nc1,inactive,–
O=C1C2CC=CCC2C(=O)N1SC(Cl)(Cl)Cl (stereo not given),inactive,–
COP(=S)(OC)Oc1ccc([N+](=O)[O-])c(C)c1,inactive,–
CSC(=O)c1c(C(F)F)nc(C(F)(F)F)c(C(=O)SC)c1CC(C)C,inactive,–
Nc1c(Cl)c(Cl)nc(C(=O)O)c1Cl,inactive,–
CCSC(=O)N1CCCCCC1,inactive,–
CC(C)(C)C(=O)C(Oc1ccc(Cl)cc1)n1cncn1 (stereo not given),inactive,–
CC(C)=CC1C(C(=O)OCc2coc(Cc3ccccc3)c2)C1(C)C (stereo not given),–,159 µM (active)
O=c1n(Cl)c(=O)n(Cl)c(=O)n1Cl,inactive,–
Cc1nc(N(C)C)nc(OC(=O)N(C)C)c1C,inactive,–
Clc1nc(Cl)nc(Nc2ccccc2Cl)n1,inactive,–
Cc1cc(C)nc(Nc2ccccc2)n1,inactive,–
COc1cc(OC)nc(NC(=O)NS(=O)(=O)c2ncccc2OCC(F)(F)F)n1,inactive,–
OC(c1ccc(Cl)cc1)(c1ccc(Cl)cc1)C(Cl)(Cl)Cl,inactive,–
O=C(O)c1c(Cl)ccc2cc(Cl)cnc12,inactive,–
CC(C)N1C(=O)c2ccccc2NS1(=O)=O,inactive,–
